# Assay results as given in PubChem BioAssay (NCATS).
# Records with an inconclusive call do not appear. A call without a number means that no potency is given here. The source made the active and inactive calls. Calls come from the whole dose curve; as a rule, active = well fitted curve in the direction sought with a large enough effect; inconclusive = small, poorly fitted or top-dose-only effect, or another doubt; inactive = no such curve, though single readings can be large; an effect the other way counts as inactive or inconclusive.
# How the values were obtained:
# [1] = target: ATP-dependent DNA helicase Q1 (Homo sapiens) (UniProt P46063); test: qHTS Validation Assay for Inhibitors of RecQ-Like Dna Helicase 1 (RECQ1) (AID 2353); note: potency is the fitted concentration of half-maximal effect
# Sequence of ATP-dependent DNA helicase Q1 (Homo sapiens) (P46063 whole entry, looked up): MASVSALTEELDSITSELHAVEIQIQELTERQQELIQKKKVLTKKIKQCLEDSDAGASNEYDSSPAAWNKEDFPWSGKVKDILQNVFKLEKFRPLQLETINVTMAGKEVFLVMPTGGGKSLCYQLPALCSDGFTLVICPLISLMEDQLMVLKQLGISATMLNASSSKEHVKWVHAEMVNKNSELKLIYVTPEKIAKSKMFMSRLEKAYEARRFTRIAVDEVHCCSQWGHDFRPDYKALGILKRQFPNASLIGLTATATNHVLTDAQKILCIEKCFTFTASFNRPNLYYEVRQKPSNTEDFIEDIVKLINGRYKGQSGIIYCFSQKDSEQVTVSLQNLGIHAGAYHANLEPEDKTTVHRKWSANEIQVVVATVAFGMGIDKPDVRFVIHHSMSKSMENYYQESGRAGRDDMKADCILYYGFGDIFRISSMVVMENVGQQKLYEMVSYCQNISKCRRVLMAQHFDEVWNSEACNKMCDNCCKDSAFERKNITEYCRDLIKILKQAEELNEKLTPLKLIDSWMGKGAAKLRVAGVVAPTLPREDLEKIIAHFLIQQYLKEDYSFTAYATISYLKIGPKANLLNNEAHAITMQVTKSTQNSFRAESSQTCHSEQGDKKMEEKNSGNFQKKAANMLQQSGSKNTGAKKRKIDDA
# Summary of the method: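 RECQ1T1 50 nM; forked duplex (20 bp + 30-nt ss tails) 200 nM, ATP 2 mM final; pH 8.0, 2 mM MgCl2, 2.5 ug/ml poly(dI-dC); 15 min compound preincubation; discontinuous kinetic read over 2 h at RT.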
# [2] = target: RecQ-like DNA helicase BLM (Homo sapiens) (UniProt P54132); test: qHTS Validation Assay for Inhibitors of Bloom's syndrome helicase (BLM) (AID 2364); note: potency is the fitted concentration of half-maximal effect
# Sequence of RecQ-like DNA helicase BLM (Homo sapiens) (P54132 whole entry, looked up): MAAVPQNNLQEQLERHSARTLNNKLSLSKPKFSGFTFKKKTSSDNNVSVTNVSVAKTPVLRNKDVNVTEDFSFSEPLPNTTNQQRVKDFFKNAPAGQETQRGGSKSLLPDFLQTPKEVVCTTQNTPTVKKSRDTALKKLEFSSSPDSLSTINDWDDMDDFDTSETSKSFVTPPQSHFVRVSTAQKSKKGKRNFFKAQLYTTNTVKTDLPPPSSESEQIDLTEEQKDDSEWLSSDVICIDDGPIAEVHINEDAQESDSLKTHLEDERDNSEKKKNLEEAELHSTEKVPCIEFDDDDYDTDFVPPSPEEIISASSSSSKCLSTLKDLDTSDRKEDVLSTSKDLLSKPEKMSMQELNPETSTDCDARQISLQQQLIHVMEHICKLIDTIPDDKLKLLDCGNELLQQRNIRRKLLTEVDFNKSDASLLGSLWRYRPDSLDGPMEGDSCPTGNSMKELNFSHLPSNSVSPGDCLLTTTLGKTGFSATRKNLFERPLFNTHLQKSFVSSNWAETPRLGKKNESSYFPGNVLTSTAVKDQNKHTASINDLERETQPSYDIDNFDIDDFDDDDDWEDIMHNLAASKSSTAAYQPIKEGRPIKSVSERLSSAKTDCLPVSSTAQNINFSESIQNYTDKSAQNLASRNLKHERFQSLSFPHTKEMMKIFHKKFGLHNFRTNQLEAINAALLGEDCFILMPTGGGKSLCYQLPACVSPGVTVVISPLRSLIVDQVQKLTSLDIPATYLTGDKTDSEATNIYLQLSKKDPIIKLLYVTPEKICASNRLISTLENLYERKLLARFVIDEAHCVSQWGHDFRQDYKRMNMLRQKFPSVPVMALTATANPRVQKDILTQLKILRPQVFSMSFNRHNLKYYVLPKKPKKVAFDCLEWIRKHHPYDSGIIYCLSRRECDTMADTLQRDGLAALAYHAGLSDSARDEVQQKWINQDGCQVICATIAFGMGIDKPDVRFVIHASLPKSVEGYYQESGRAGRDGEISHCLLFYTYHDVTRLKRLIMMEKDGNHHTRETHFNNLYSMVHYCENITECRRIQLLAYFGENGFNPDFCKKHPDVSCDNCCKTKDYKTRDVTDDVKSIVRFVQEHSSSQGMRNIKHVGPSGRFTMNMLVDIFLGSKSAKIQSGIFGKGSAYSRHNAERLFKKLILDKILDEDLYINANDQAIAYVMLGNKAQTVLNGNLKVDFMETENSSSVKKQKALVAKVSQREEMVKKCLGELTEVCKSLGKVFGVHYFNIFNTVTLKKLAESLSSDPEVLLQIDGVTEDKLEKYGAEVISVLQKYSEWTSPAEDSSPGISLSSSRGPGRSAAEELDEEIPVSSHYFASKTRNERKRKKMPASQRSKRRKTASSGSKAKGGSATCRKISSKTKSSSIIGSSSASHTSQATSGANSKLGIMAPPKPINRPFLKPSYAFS
# Summary of the method: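 BLM 50 nM in 25 mM Tris-HCl pH 8.0, 5 mM NaCl, 2 mM MgCl2, 1 mM DTT, 0.01% Tween-20, 2.5 ug/ml poly(dI-dC); 15 min cpd preinc, RT. Start: 200 nM forked DNA + 2 mM ATP (final). TAMRA read, 2 reads 2 h apart.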
# [3] = Cytometric Cell-Based qHTS for Inhibitors of the mTORC1 Signaling Pathway in MEF (Tsc2-/-, p53-/-) Cells (AID 2660);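 note: percent of cells above a phospho-rpS6 to PI ratio cutoff in each well; series mostly up to about 38 µM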
# Summary of the method: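 Tsc2-/-, p53-/- MEFs (empty vector) exposed to compound 24 h at 37 C, fixed, stained with Alexa-488 anti-phospho-rpS6 Ser235/236 and propidium iodide. Acumen laser scanning; phospho-S6/PI ratio thresholded against 7.5 nM rapamycin, reported as % positive cells.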
# [4] = High Content Imaging Cell-Based qHTS for Inhibitors of the mTORC1 Signaling Pathway in MEF (Tsc2-/-, p53-/-) Cells (AID 2666);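 note: percent of cells scored positive for phospho-rpS6 Ser235/236 immunostaining by imaging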
# Summary of the method: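 Inhibition of rpS6 phosphorylation is measured by immunofluorescence imaging in empty-vector Tsc2-/-, p53-/- mouse embryonic fibroblasts after 24 hrs compound exposure at 37 degree Celsius. Results are reported as % positive cells per well.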
# [5] = High Content Imaging Cell-Based qHTS for Inhibitors of the mTORC1 Signaling Pathway in MEF Cells (AID 2667);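 note: Tsc2-/- p53-/- MEFs stably re-expressing wild-type Tsc2 exposed 24 h; series mostly up to about 38 µM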
# Summary of the method: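 Fixed-cell imaging of phospho-S6 (Ser235/236, Alexa-488) after 24 hrs of compound treatment at 37 degree Celsius. Signal was normalized to Hoechst, and thresholds from the highest and lowest wells split cells into % active versus % non-active.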
# [6] = Cytometry Cell-Based qHTS for Inhibitors of the mTORC1 Signaling Pathway in MEF cells (AID 2668);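 note: Tsc2-/- p53-/- mouse embryonic fibroblasts stably re-expressing wild-type Tsc2; percent cells positive for phospho-rpS6 Ser235/236 relative to propidium iodide stain; series mostly up to about 38 µM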
# Summary of the method: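 MEFs (Tsc2-/-, p53-/- stably expressing WT Tsc2) treated 24 h at 37 degree Celsius, fixed, stained with Alexa-488 anti-phospho-rpS6 Ser235/236 and propidium iodide; Acumen laser scanning. Reported as % positive cells, phospho-S6 normalized to PI.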
# [7] = Validation screen for small molecules that induce DNA re-replication in MCF 10A normal breast cells (AID 463097); note: nearly all actives have a fitted effect of over 60% in size; note: potency is the fitted concentration of half-maximal effect
# Summary of the method: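 MCF 10A cells exposed to compound 48 hr at 37 C, 5% CO2, then Hoechst-stained 40 min. Laser-scanning imaging of nuclear DNA content (405 nm ex, 500-530 nm em); re-replication scored as rise in nuclei with elevated fluorescence intensity.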
# [8] = target: Ferritin light chain (Equus caballus) (UniProt P02791); test: qHTS Validation Assay for Identification of Novel General Anesthetics (AID 2323); note: series mostly up to about 77 µM
# Sequence of Ferritin light chain (Equus caballus) (P02791 2-175 limits assumed): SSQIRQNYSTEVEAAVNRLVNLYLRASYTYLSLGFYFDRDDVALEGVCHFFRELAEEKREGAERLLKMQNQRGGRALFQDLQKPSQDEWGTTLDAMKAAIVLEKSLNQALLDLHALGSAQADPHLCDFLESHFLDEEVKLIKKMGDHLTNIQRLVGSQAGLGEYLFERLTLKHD
# Summary of the method: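 Horse-spleen apoferritin (10 uM) in PBS with 50% saturated 1-aminoanthracene; compounds pin-transferred, 10 min at room temperature. Fluorescence read at 380/535 nm, normalized to free 1-AMA and 1-AMA/apoferritin values; four-parameter Hill fit.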
SMILES,Potency [1],Potency [2],outcome [3],Potency [4],Potency [5],Potency [6],Potency [7],Potency [8]
CC(C)NCC(O)COc1cccc2ccccc12 (stereo not drawn),inactive,inactive,inactive,inactive,inactive,inactive,inactive,–
O=c1[nH]c2cc(Cl)c(Cl)cc2[nH]c1=O,inactive,–,inactive,inactive,inactive,inactive,inactive,–
O=C(/C=C/c1ccc(O)cc1)c1ccc(O)cc1O,inactive,–,inactive,inactive,inactive,–,–,–
CN1C2CCC1CC(OC(=O)C(O)c1ccccc1)C2 (stereo not drawn),–,–,inactive,inactive,inactive,–,inactive,inactive
S=C(S)OC1CC2CC1C1CCCC21 (stereo not drawn),inactive,–,inactive,inactive,inactive,inactive,–,–
Cc1ccccc1CNc1ncnc2c1ncn2C1OC(CO)C(O)C1O (stereo not drawn),inactive,–,inactive,inactive,inactive,inactive,–,–
N#C/C(=C\c1ccc(O)c(O)c1)C(=O)c1ccc(O)c(O)c1,0.282 µM (active),8.91 µM (active),inactive,inactive,inactive,–,inactive,–
N#C/C(=C\c1ccc(O)c(O)c1)C(=O)NCCCc1ccccc1,–,–,inactive,inactive,–,–,–,–
CN1CCc2cc(NC(=O)Nc3cccnc3)ccc21,inactive,–,inactive,inactive,inactive,inactive,inactive,–
C=C[C@@H]1CN2CC[C@@H]1C[C@H]2[C@H](O)c1ccnc2ccc(OC)cc12,–,inactive,inactive,inactive,inactive,inactive,inactive,–
CN1CCC[C@H]1c1cccnc1,inactive,–,inactive,inactive,inactive,inactive,inactive,–
CN=c1nc(-c2ccccc2)n(-c2ccccc2)s1,inactive,–,–,inactive,inactive,inactive,11.2 µM (active),–
